Data reported in PubChem BioAssay (NCI).
Compounds without any hit were thinned out: in the full panel of roughly 83,000, 20% have a hit.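 Each cell line was grown in a 96-well plate and treated with one concentration of compound for 48 hours. Values below 10 were considered active.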 Active and inactive are the calls of the source.

Columns and labels:
Assay in all cases: NCI-60 one-dose screen, 48 h (100 = growth as untreated, 0 = no growth, -100 = all killed)
Settings in all cases: 10 µM unless noted
[1] = tested on: SK-MEL-2 melanoma
[2] = tested on: EKVX NSCLC
[3] = tested on: SN12C renal
[4] = tested on: UO-31 renal
[5] = tested on: TK-10 renal
[6] = tested on: ACHN renal
[7] = tested on: CAKI-1 renal
[8] = tested on: A498 renal
[9] = tested on: CCRF-CEM leukemia
[10] = tested on: MOLT-4 leukemia
[11] = tested on: SR leukemia
[12] = tested on: RPMI-8226 leukemia
[13] = tested on: OVCAR-8 ovarian
[14] = tested on: OVCAR-5 ovarian
[15] = tested on: OVCAR-4 ovarian
[16] = tested on: SK-OV-3 ovarian
[17] = tested on: IGROV1 ovarian
[18] = tested on: HS 578T breast
[19] = tested on: NCI/ADR-RES ovarian
[20] = tested on: OVCAR-3 ovarian

Measured: growth

COc1ccccc1/C=C/C(=O)c1nnn(-c2ccc(F)cc2)c1C
inactive: [1] 93.2% | [2] 69.3% | [3] 68.5% | [4] 38.1% | [5] 110% | [6] 46.1% | [7] 38.5% | [8] 66.8% | [9] 14% | [10] 45% | [11] 13.2% | [12] 20.9% | [13] 44.9% | [14] 89.5% | [15] 59.2% | [16] 95.8% | [17] 45.6% | [18] 78.3% | [19] 34.3%

CCC(=C(c1ccc(OCCN(C)C)cc1)c1ccc(OCCN(C)C)cc1)c1ccc(Cl)cc1
active: [1] -41.8% | [2] 7.78% | [3] -33.2% | [4] -71.9% | [6] -78.5% | [7] -53.6% | [8] -23.3% | [9] -50.8% | [10] -50.2% | [11] -43% | [12] -43.8% | [13] -21.5% | [14] -48.7% | [15] -20.1% | [17] -76.8% | [20] -34.8% | [18] -36.1% | [19] -25.7%
inactive: [5] 60.2% | [16] 95.5%

O=C(/C=C/c1csc(Br)n1)NO
active: [5] -9.31% | [6] 8.2% | [8] -5.59% | [10] 9.51% | [12] 9.04% | [19] 1.04%
inactive: [1] 37.6% | [2] 37.5% | [3] 68.7% | [4] 15.5% | [7] 15.9% | [9] 21.2% | [11] 13.8% | [13] 22.3% | [14] 10.7% | [15] 65.1% | [16] 38.2% | [17] 16.7% | [18] 44.3%
